Reference: PubChem BioAssay
Calls of active or inactive are those of the source. Rule as the data show it: active = fold change permeability below about 0.7 or above about 1.3; inactive = in between.

Test: modulators of brain endothelial barrier permeability, primary screen, cell-based, FITC-avidin fluorescence, HTS (AID 1963498); also: test concentration not given here
Details: actives lie on both sides

Fold change permeability, inactive:
Cc1nnc(SCC2=C(C(=O)O)N3C(=O)[C@@H](NC(=O)Cn4cnnn4)[C@H]3SC2)s1 0.9
CN1CCC(=C2c3ccccc3C=Cc3ccccc32)CC1 1.1
CN1CCC[C@@H]1CCO[C@](C)(c1ccccc1)c1ccc(Cl)cc1 1.1
CCCCCCNC(=O)n1cc(F)c(=O)[nH]c1=O 0.9
COc1cc(/C=C/C(=O)N2CCC=CC2=O)cc(OC)c1OC 1
C[C@](N)(Cc1ccc(O)c(O)c1)C(=O)O 0.8
CC(C)C(=O)Nc1ccc([N+](=O)[O-])c(C(F)(F)F)c1 1.2
CC[C@@]1(O)C(=O)OCc2c1cc1n(c2=O)Cc2cc3c(CN(C)C)c(O)ccc3nc2-1 1
CCCCCCCCCC(=O)N[C@H](CN1CCOCC1)[C@H](O)c1ccccc1 0.9
CCO/C([O-])=N/c1c[n+](N2CCOCC2)no1 0.8
Clc1cccc(Cl)c1CSc1nnc(-c2cnccn2)s1 1.2
O=C(O)C1CCNCC1 1.2
COc1cc([C@@H]2c3cc4c(cc3[C@@H](O[C@@H]3O[C@@H]5CO[C@@H](C)O[C@H]5[C@H](O)[C@H]3O)[C@H]3COC(=O)[C@H]23)OCO4)cc(OC)c1O 0.9
Cc1cc(C(=O)N2Cc3cnn(C)c3Nc3ccccc32)ccc1CNC(=O)N1CCN(Cc2cc(O)cc(O)c2)CC1 1.2
CCN(CC)CCNC(=O)c1ccc(N)cc1 0.8
NCCS(=O)(=O)O 0.8
N[C@H](C(=O)O)c1cc(O)cc(O)c1 1.2
COc1ccc(-c2ccc(N)[n+](CCCC(=O)O)n2)cc1 0.8
Clc1ccccc1C(c1ccccc1)(c1ccccc1)n1ccnc1 1.2
CC1(C)SCCN(S(=O)(=O)c2ccc(OCC#CCO)cc2)[C@H]1C(=O)NO 1.1
NC(N)=NCCCCN=C(N)N 1.2
O=C1NCN(c2ccccc2)C12CCN(CCCC(c1ccc(F)cc1)c1ccc(F)cc1)CC2 1.2
COc1ccc(CCN(C)CCCC(C#N)(c2cc(OC)c(OC)c(OC)c2)C(C)C)cc1OC (centres undefined) 0.9
COC(=O)C1=C(C)NC(C)=C(C(=O)OC(C)(C)CN(C)CCC(c2ccccc2)c2ccccc2)C1c1cccc([N+](=O)[O-])c1 (centres undefined) 1.1
C/C(O)=C(\C#N)C(=O)Nc1ccc(C(F)(F)F)cc1 1.2
C#CC(N)CCC(=O)O (centres undefined) 1.1

Fold change permeability, active:
Cc1ccccc1/C=C/C1=NCCN1 0.7
N=C1CCCN1Cc1[nH]c(=O)[nH]c(=O)c1Cl 1.6
O=C(O)C1CCCNC1 (centres undefined) 1.3
Oc1ccc(O)cc1 1.4
C=C1C[C@@]23CC[C@H]4[C@@](C)(CCC[C@@]4(C)C(=O)O[C@@H]4O[C@H](CO)[C@@H](O)[C@H](O)[C@H]4O)[C@@H]2CC[C@]1(O[C@@H]1O[C@H](CO)[C@@H](O)[C@H](O)[C@H]1O[C@@H]1O[C@H](CO)[C@@H](O)[C@H](O)[C@H]1O)C3 1.7
O=C(NCCO)c1cccc(-c2cc(Nc3ccc(OC(F)(F)F)cc3)ncn2)c1 1.4
Nc1nc(-c2ccccc2)c(Br)c(=O)[nH]1 1.7
CCCCn1c(-c2ccccc2)nc(-c2ccccc2)c1CN(Cc1ccc2c(c1)OCO2)Cc1ccc2c(c1)OCO2 1.3
CCCN(CC1CC1)c1nc(C)nc(Nc2c(Cl)cc(Cl)cc2Cl)c1Cl 1.3
O=C(Cc1ccccc1)Nc1nnc(CCSCCc2nnc(NC(=O)Cc3ccccc3)s2)s1 1.5
COc1cc2c(cc1O)[C@@H](Cc1ccc(O)c(Oc3ccc(C[C@@H]4c5cc(OC)c(OC)cc5CCN4C)cc3)c1)N(C)CC2 1.6
COC(=O)C1=CO[C@@H](O)[C@@H]2C(CO)=CC[C@H]12 1.1
CN(C)CC/C=C1\c2ccccc2COc2ccccc21 1.4
